# Bioassay records: PubChem BioAssay, several laboratories
# HIF-2a inh: inhibitors of HIF-2a; 786-0 RCC cells HIF-2a reporter, luciferase luminescence, overnight; inhibition, % at 18.8 µM; 0.72% of 360,000 active;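 active = inhibition of the luminescence signal of 40% or more relative to plate controls, in a single-dose primary screen at 18.75 µM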
# Shn3 inh set2: Schnurri-3 reporter inhibition in Clone20 osteoblasts | Clone20 osteoblast Shn3 3'UTR firefly luciferase, 24 h | inhibition, % at 12.5 µM | 0.52% of 360,000 active | AID 588674;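 active = mean inhibition of at least 75% with every replicate also reaching 75%; inconclusive = mean inhibition at least 75% but some replicate below; inactive = mean inhibition below 75%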;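 note: 0% = median of neutral control wells and 100% = pilot-screen positive control compound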
# KKLEB tox: reduces viability of KKLEB cystic fibrosis airway cells. KKLEB CF airway cells viability, ATPlite luminescence, overnight; stronger effect = lower value; cells stimulated with P. aeruginosa culture filtrate. activity change (cytotoxicity), % at 5 µM. 0.36% of 360,000 active;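 active = corrected activity change at or below -50% at 5 µM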
# CF NFkB block: inhibitors of cystic fibrosis induced NF-kB; KKLEB NF-kB-GFP reporter, PAF-induced, GFP fluorescence overnight; inhibition, % at 5 µM; 0.86% of 360,000 active;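 active = at least 50% inhibition at 5 µM, scaled per plate between neutral and stimulator controls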;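 note: PAF is a Pseudomonas aeruginosa culture filtrate used as stimulus; plate controls were PAF-stimulated DMSO wells for no effect and unstimulated DMSO wells for full effect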
# TRPM1 prom inh: inhibitors of MITF-driven TRPM1 promoter in melanoma cells | inhibition, % at 12.5 µM | SK-MEL-5 TRPM1 promoter luciferase, 24 h | 0.83% of 330,000 active;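 active = mean inhibition across replicates of 60% or more, whatever share of single replicates reaches that level; inconclusive = some that reach 60%, reason not given; inactive = mean inhibition across replicates below 60%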
# Peg3 promoter: inhibitors of Peg3 promoter. inhibition, % at 20 µM. 1.7% of 360,000 active. AID 588405. HeLa PEG-Prom luciferase reporter, luminescence, overnight;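 active = inhibition of at least 50% at 20 µM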
# Numbers without * were called inactive; ? = inconclusive; · = no result given. An excerpt weighted towards active compounds, which were near 2.7% of everything screened.
SMILES,HIF-2a inh,Shn3 inh set2,KKLEB tox,CF NFkB block,TRPM1 prom inh,Peg3 promoter
OC(CNCCc1ccc(Cl)cc1)COc1cc(Cl)ccc1Cl (stereo unspecified),3,3,-12,5,4,104*
CCCCCc1cc(=O)oc2c(C(CCN3CCCC(C)C3)c3ccc(OC)cc3)c(OC)cc(OC)c12 (stereo unspecified),7,28,-22,14,47,96*
Cc1ccccc1-c1csc(C(O)c2cccnc2)n1 (stereo unspecified),-21,6,5,13,·,-18
C[C@@H]1CN([C@H](C)CO)C(=O)c2c(c3ccccc3n2C)-c2ccccc2CO[C@H]1CN(C)Cc1ccc(Oc2ccccc2)cc1,-34,3,-29,30,·,58*
CCOc1ccc(CCN2C(=S)N([C@@H](CC(C)C)CN3CCCC3CN3C(=S)NC[C@@H]3Cc3ccc(O)cc3)C[C@@H]2Cc2ccc(O)cc2)cc1 (stereo partly specified),-48,86*,-7,40,15,87*
CCC(=O)N1Cc2cc(C(=O)Nc3nccs3)nc(-c3cccc(-c4ccccc4OC)c3)c2[C@H]1CCO,-35,·,·,·,·,·
CCOc1ccccc1N1CCN(c2ncnc3scc(-c4ccc(OC)cc4)c23)CC1,22,21,-8,36,7,59*
COc1ccc(N2c3ccccc3CN(Cc3ccccc3)[C@@H](C)[C@H]2Cc2cccnc2)cc1,0,34,2,-18,·,18
Cc1ccc(NC(=O)NCC2CCN(Cc3cccc(Cl)c3)CC2)cc1Cl,5,-4,-17,17,52,83*
CCOC(=O)Nc1ccc2nc(-c3cscn3)[nH]c2c1,-214,-27,-9,-15,·,-233
c1ccc(C2(CN3CCNC[C@H]3Cc3cccc4ccccc34)CC2)cc1,10,6,-2,1,·,79*
CCOC(=O)C1(C)CCCCCN1C(=O)c1ccc(N(C)C)cc1 (stereo unspecified),0,-13,-8,-3,·,1
Cc1ccc(NC(=O)c2cc(NC(=O)c3ccco3)ccc2N2CCOCC2)cc1,0,22,-7,0,-8,0
COc1cc(N=Nc2cccc(S(N)(=O)=O)c2)c2ccccc2c1N,-34,-16,3,-206,74*,-75
CCOC(=O)C1=C[C@@H](C2CCCC2)N(S(=O)(=O)c2ccc([N+](=O)[O-])cc2)[C@H]1c1ccccc1,-6,22,2,11,·,7
Cc1ccc(/C=C2/SC(=S)N(CCCC(=O)Nc3cc([N+](=O)[O-])ccc3O)C2=O)cc1,65*,14,-12,8,14,10
CC(C)C[C@H]1COc2cccc(N3CCSCC3)c2S(=O)(=O)N1,11,·,·,·,·,·
Cc1ccc(S(=O)(=O)NC(=NCc2ccccc2)c2ccc(F)cc2)cc1,26,1,-8,14,0,51*
C[C@H](NC(=O)C1CCN(S(=O)(=O)c2ccccc2)CC1)C(=O)NCc1ccncc1,7,-12,-8,-8,·,7
Cc1nc(SCC(=O)Nc2ccc(F)cc2)c(C#N)c(C)c1CC(=O)c1ccc(Br)cc1,9,33,-35,33,65*,91*
COc1cc(/C=C/c2ccc3cccc(O)c3n2)cc(OC)c1OC,-60,-10,-4,8,78*,95*
COc1ccc2oc(-c3ccc(NC(=O)c4ccc(N5CCOCC5)c([N+](=O)[O-])c4)cc3)nc2c1,19,8,-60*,54*,3,29
Cc1nc([N+](=O)[O-])c(Sc2nc3ccccc3[nH]2)n1Cc1ccccc1,22,25,-10,42,46,-4
CCn1cc(C(=O)NCc2ccco2)c(=O)c2cc(S(=O)(=O)N3CCC(C)CC3)ccc21,29,22,-5,-16,13,18
CCOCCCNC(=O)/C(C#N)=C/c1ccc([N+](=O)[O-])o1,34,98*,9,-6,61*,101*
SMILES,HIF-2a inh,Shn3 inh set2,KKLEB tox,CF NFkB block,TRPM1 prom inh,Peg3 promoter
COCCOc1nc2c(c(=O)n(C)c(=O)n2C)n1Cc1cccc(OC)c1,26,87*,8,6,16,19
CCOc1cc2[nH]c(=S)n(CCc3ccc(OC)c(OC)c3)c(=O)c2cc1OCC,13,39,-4,2,18,64*
N/C(Cc1cccc2ccccc12)=N\OC(=O)c1ccccc1F,-80,-7,-8,-12,-2,-40
CC(=O)Nc1cc(-c2cccc(C(=O)N(C)C)c2)cn2c(-c3ccc(C(C)=O)cc3)cnc12,5,2,-12,16,·,24
CCCCCCCCOC(=O)c1c(CSC(=N)N)n(C)c2cc(Br)c(OC(C)=O)cc12,0,-13,22,16,·,98*
COC(=O)c1ccccc1Sc1ncnc2onc(C)c12,13,7,0,38,6,101*
COc1ccccc1/C=N/NC(=O)CSc1cc(C)nc2ccccc12,12,9,-26,25,1,7
CC1(C)Cc2cccc(OC(=O)NC3CCCCC3)c2O1,-5,·,·,·,·,·
CCCCN1/C(=C/c2ccc3ccccc3[n+]2CC)Sc2ccccc21,-33,90*,4,-151,69*,48
C[C@@H]1CN([C@H](C)CO)C(=O)c2c(c3ccccc3n2C)-c2ccccc2CO[C@H]1CN(C)Cc1ccc(C(F)(F)F)cc1,-69,21,-8,10,·,59*
CC(=O)Nc1ccc(C(=O)N/N=C/c2cc(Br)cc(Br)c2O)cc1,-1,7,-10,28,22,27
Cc1ccc(-c2cc(C(=O)N3CCN(c4ccc(F)cc4)CC3)c3ccccc3n2)o1,-84,-65,-6,-1,-29,-25
Cc1ccc(C(=O)CCS(=O)(=O)c2ccc(F)cc2)cc1,7,9,-11,32,-4,60*
O=C(/C=C1\NC2(CCCC2)Cc2ccccc21)C(=O)N/N=C/c1ccccc1O,-3,91*,-36,51*,13,18
O=S(=O)(c1ccc(Cl)cc1)n1ccc2cccnc21,22,98*,-16,16,1,20
